# Source: PubChem BioAssay
# In the library only some 1.3% were active in any assay of this set; here they are far more common.
# VACV mCherry inh: vaccinia inhibition (mCherry reporter) | Vaccinia virus mCherry reporter infection, fluorescence | Potency, µM (highest dose often 36.5 µM), usual class: inhibitors | 310,000 tested, 0.63% active | AID 720579; calls by dose curve; tested in A549 cells; note: nearly all actives have a fitted effect of over 35% in size
# VACV Venus inh: vaccinia inhibition (Venus reporter). Vaccinia virus Venus reporter expression, fluorescence. Potency, µM (top dose mostly 36.5 µM), usual class: inhibitors. 330,000 tested, 0.46% active; calls by dose curve; tested in A549 cells; note: nearly all actives have a fitted effect of over 30% in size
# AmpC inh detg: blocks E. coli AmpC beta-lactamase in detergent assay. P00811. AmpC hydrolysis of nitrocefin, absorbance 480 nm, 0.01% Triton. Potency, µM (highest dose often 114 µM), actives largely listed as inhibitors. 370,000 tested, 0.041% active; note: nearly all actives have a fitted effect of over 25% in size
# Target sequence (P00811 whole entry, looked up): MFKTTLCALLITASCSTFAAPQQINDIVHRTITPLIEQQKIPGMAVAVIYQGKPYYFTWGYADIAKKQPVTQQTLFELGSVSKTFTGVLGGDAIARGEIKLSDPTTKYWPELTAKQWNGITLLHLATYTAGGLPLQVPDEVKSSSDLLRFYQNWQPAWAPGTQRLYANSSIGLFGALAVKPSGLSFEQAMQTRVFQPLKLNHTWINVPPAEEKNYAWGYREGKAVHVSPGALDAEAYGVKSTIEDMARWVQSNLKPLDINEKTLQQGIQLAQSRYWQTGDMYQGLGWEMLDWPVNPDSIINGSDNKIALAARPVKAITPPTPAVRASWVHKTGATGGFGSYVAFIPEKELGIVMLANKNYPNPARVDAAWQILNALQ
#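 AmpC (5.3 nM in the dispensed reagent) in 20 mM phosphate pH 7.0 with 0.01% (detergent screen) or 0.0001% Triton X-100 was preincubated with compounds for 15 min at room temperature. Nitrocefin was then added from an 800 uM solution, and hydrolysis was followed at 480 nm.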
# SARS PLpro yeast: inhibitors of SARS-CoV papain-like protease in yeast; S. cerevisiae expressing SARS-CoV PLpro, growth rescue; Potency, µM (highest dose often 32.9 µM), actives largely listed as activators; 330,000 tested, 0.19% active; calls by dose curve; note: nearly all actives have a fitted effect of over 55% in size
# AmpC inh no detg: blocks E. coli AmpC beta-lactamase in detergent-free assay; AmpC nitrocefin hydrolysis, absorbance 480 nm, 0.0001% Triton; 330,000 tested, 0.52% active; P00811; Potency, µM (series often up to 57.1 µM), hits mostly inhibitors; AID 485341; note: nearly all actives have a fitted effect of over 20% in size
#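 AmpC (5.3 nM in the dispensed reagent) in 20 mM phosphate pH 7.0 with 0.01% (detergent screen) or 0.0001% Triton X-100 was preincubated with compounds for 15 min at room temperature. Nitrocefin was then added from an 800 uM solution, and hydrolysis was followed at 480 nm.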
# Hits are given with their value; . = inactive; ? = inconclusive; / = no result given; ! = not active in a repeat; [ ] = dose if it differs, or a comment. Unless noted, calls come from the whole dose curve; as a rule, active = well fitted curve in the direction sought with a large enough effect; inconclusive = small, poorly fitted or top-dose-only effect, or another doubt; inactive = no such curve, though single readings can be large; an effect the other way counts as inactive or inconclusive.
SMILES,VACV mCherry inh,VACV Venus inh,AmpC inh detg,SARS PLpro yeast,AmpC inh no detg
CN1C/C(=C/c2ccncc2)C(=O)/C(=C/c2ccncc2)C1,.,.,.,.,.
CCC1CN(CCNC(=O)C2CCCCN2C)Cc2cc(OC)ccc2O1 (configuration not stated),.,.,/,/,/
O=C(Nc1cccc2c1CCCC2)c1cc(C2CCCCN2C(=O)c2cccs2)on1 (configuration not stated),.,.,/,/,/
COc1cccc(CNC(=O)c2c(OC)cc(=O)n3c2CCN(C(=O)c2ccoc2C)CC3)c1,.,.,/,/,/
Cc1oc(-c2ccccc2NC(=O)c2ccccc2)nc1CNC(=O)c1cccc(-n2cccn2)c1,.,.,/,/,/
Cc1cc(CNC(=O)c2cnn(-c3nccc(-c4ccc5c(c4)OCO5)n3)c2C2CC2)on1,.,.,/,/,/
Cc1nnc(N/N=C/c2ccc(-c3ccccc3F)o2)n1N,?,28.2µM,.,.,.
O=C(CCSc1ccccc1)Nc1nc2c(s1)COc1ccccc1-2,?,?,?,.,3.2µM
O=C(Nc1c(-c2ccccc2)nc2ccccn12)c1ccco1,/,/,.,.,.
COCCN1CCN(C(=O)c2cnn(-c3nccc(-c4ccco4)n3)c2C(C)C)CC1,.,.,/,/,/
c1ccc2nccnc2c1,11µM,3.5µM,/,/,/
CN(C)CCCN(C(=O)/C=C/c1cccs1)c1nc2c(F)cccc2s1,10µM,10µM,?,.,.
Cc1nc2cc(NC(=O)[C@@H]3C[C@@H](Sc4ccccn4)CN3Cc3cccc(Cl)c3)ccc2s1,.,.,/,/,/
Cc1cccc(C(C)C)c1NC(=O)COC(=O)c1cccc(S(=O)(=O)N2CCc3ccccc3C2)c1,.,.,.,.,7.9µM
COc1ccc([N+](=O)[O-])c(S(=O)(=O)c2ccc(Cl)cc2)n1,?,10µM,.,.,.
Cc1ccc(Cl)c(NC(=O)COC(=O)c2ccccc2C(=O)c2ccc(Cl)c([N+](=O)[O-])c2)c1Cl,?,?,.,.,20µM
C[C@H]1C=CC(=O)O[C@H]1c1ccccc1,?,3.16µM,/,/,/
CC1CCCCC1NC(=O)Cc1ccc(S(=O)(=O)N2CCOCC2)s1 (configuration not stated),.,.,?,.,35.5µM
CC(=O)c1sc(N/N=C\c2ccccc2O)nc1C,5µM,.,.,.,.
C=C1CCC[C@]2(C)C[C@H]3OC(=O)C(CNC(C)(CO)CO)[C@H]3CC12 (some centres not stated),7.94µM,?,.,.,.
CCCCOc1ccc(S(=O)(=O)NC(=O)C2(C)CCN2C(=O)c2c(C)noc2C)cc1 (configuration not stated),.,.,/,/,/
C[C@H]1CCCCO[C@H](CN(C)CC2CCCCC2)[C@@H](C)CN([C@@H](C)CO)C(=O)c2cc(NS(=O)(=O)c3ccccc3)ccc2O1,.,?,/,/,/
C[C@H](NC(=O)c1ccco1)C(=O)Nc1nc(-c2ccccn2)cs1,.,.,/,/,/
O=C(NCCc1cccnc1)c1cnn(-c2ncc3c(n2)-c2ccccc2CC3)c1C1CC1,.,.,/,/,/
C=CCOc1ccc(C(c2c(C(=O)O)[nH]c3ccccc23)c2c(C(=O)O)[nH]c3ccccc23)cc1,.,.,.,.,22.4µM
SMILES,VACV mCherry inh,VACV Venus inh,AmpC inh detg,SARS PLpro yeast,AmpC inh no detg
O=C(c1cccc(F)c1)N(Cc1cc2cc3c(cc2nc1N1CCOCC1)CCC3)CC1CCCO1 (configuration not stated),.,.,/,/,/
Cc1ncc2c(c1CNC(=O)c1cncs1)CCN(C(=O)c1cc(F)c(F)cc1F)C2,.,.,/,/,/
N#CC1=C(SCC(=O)NC2CC2)NC(=O)C(C#N)C12CCCCC2 (configuration not stated),.,.,.,.,.
Cc1cccc(NC(=O)CSc2nnc(-c3ccco3)c(-c3ccco3)n2)c1,.,.,.,.,16µM
CC(C)c1c(C(=O)NCc2cccnc2)cnn1-c1nccc(-c2ccccc2F)n1,.,.,/,/,/
O=C(Cc1cccs1)NCCSc1c(-c2ccc(Cl)cc2)[nH]c2ccccc12,11µM,13µM,?,.,.
Cc1ccc(S(=O)(=O)CCC(=O)Nc2nnc(-c3cccs3)o2)cc1,10µM,?,?,.,.
O=[N+]([O-])c1ccc(N/N=C/c2ccc[nH]2)cc1,5.01µM,?,.,.,?
O=C1c2ccccc2-c2cccc(NS(=O)(=O)c3ccc(C(F)(F)F)cc3)c21,/,/,.,.,5.6µM
CCN(CC)S(=O)(=O)c1ccc(N/N=C/c2cc(OC)ccc2O)nc1,2µM,?,.,.,.
CC(O)COCC1OC2OC3C(COCC(C)O)OC(OC4C(COCC(C)O)OC(OC5C(COCC(C)O)OC(OC6C(COCC(C)O)OC(OC7C(COCC(C)O)OC(OC8C(COCC(C)O)OC(OC1C(OCC(C)O)C2OCC(C)O)C(OCC(C)O)C8OCC(C)O)C(OCC(C)O)C7OCC(C)O)C(OCC(C)O)C6OCC(C)O)C(OCC(C)O)C5OCC(C)O)C(OCC(C)O)C4OCC(C)O)C(OCC(C)O)C3OCC(C)O (configuration not stated),.,.,/,/,/
COc1ccc(NS(=O)(=O)c2ccc(-c3n[nH]c(=S)n3Cc3ccccc3)cc2)cc1,/,/,.,.,7.9µM
Oc1ccc(C[C@@H]2CNCCN2CCc2cc(C(F)(F)F)cc(C(F)(F)F)c2)cc1,14µM,10µM,.,.,.
O=C1c2ccccc2C(Nc2ccc3c(c2)OCCO3)N1Cc1ccc2c(c1)OCO2 (configuration not stated),.,.,?,.,10µM
Cc1cccc(C)c1-n1nnnc1C(c1cccs1)N1CCN(C/C=C/c2ccccc2)CC1 (configuration not stated),.,.,/,/,/
O=C(COC(=O)c1cn(-c2ccccc2)nc1-c1ccc(F)cc1)Nc1ncc(Cl)cc1Cl,.,.,.,.,.
CC(C)COC(=O)N1CCCCC1c1cc(C(=O)NCc2ccc(F)cc2)no1 (configuration not stated),.,.,/,/,/
CCOC(=O)N1CCN(C(=O)c2ccc(-c3ccccc3OC)nc2N2CCC(N3CCCC(CO)C3)CC2)CC1 (configuration not stated),.,.,/,/,/
OC[C@H]1O[C@@H](n2cnc3cncnc32)[C@H](O)[C@@H]1O,13µM,?,/,/,/
Cc1c(C(=O)N/N=C/c2ccc(Cl)cc2)[nH]c2ccc(Cl)cc12,?,?,.,.,14µM
CCCCC1Cc2[nH]c(=S)[nH]c(=O)c2C(c2cccc3ccccc23)O1 (configuration not stated),.,.,/,/,/
Cc1ccc(OCc2nnc(SCC(N)=O)n2N)cc1,/,/,.,.,.
CN1CCC(N(C)c2nc(-c3ccc([N+](=O)[O-])cc3)nc3ccccc23)CC1,?,10µM,.,.,.
CCCCC(=O)NC(c1ccco1)c1cc(Cl)c2cccnc2c1O (configuration not stated),12.6µM,?,.,.,.
O=C1c2cccnc2-c2ncccc21,.,.,?,.,.
SMILES,VACV mCherry inh,VACV Venus inh,AmpC inh detg,SARS PLpro yeast,AmpC inh no detg
Cc1ccc(S(=O)(=O)NC(CC(=O)NC2CCCC2)c2ccco2)cc1 (configuration not stated),/,.,.,.,0.4µM
Cn1c(=O)c2c(nc(NCc3cccnc3)n2Cc2cccc(C(F)(F)F)c2)n(C)c1=O,/,?,?,.,.
CCc1ccc(C2CC(c3ccc(Cl)cc3)n3nc(N)nc3N2)cc1 (configuration not stated),.,.,.,.,.
CC(C)Nc1ccc(Nc2ccnc3cc4ccccc4cc23)cc1,?,?,.,.,.
COc1c(N2CCN[C@H](C)C2)c(F)cc2c(=O)c(C(=O)O)cn(C3CC3)c12,.,.,?,.,.
COc1ccc(CCNC(=S)NC(=O)c2ccc(Br)cc2)cc1OC,/,/,.,.,.
Cc1ccc(O)c(/C=N/NC(=O)C2=NNC(c3ccccc3)(c3ccccc3)C2)c1,/,/,.,6.3µM,.
